AmpC detergent – AmpC beta-lactamase inhibition with detergent present; AmpC hydrolysis of nitrocefin, absorbance 480 nm, 0.01% Triton; 0.041% of 370,000 active; P00811; Potency, µM (series often up to 114 µM), without a hit: at the highest dose activity change, negative = inhibition, hits mostly inhibitors; AID 485294;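 also: 0% = no-compound wells and -100% = no-enzyme wells; nearly all actives have a fitted effect of over 25% in size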
Target sequence (P00811 whole entry, looked up): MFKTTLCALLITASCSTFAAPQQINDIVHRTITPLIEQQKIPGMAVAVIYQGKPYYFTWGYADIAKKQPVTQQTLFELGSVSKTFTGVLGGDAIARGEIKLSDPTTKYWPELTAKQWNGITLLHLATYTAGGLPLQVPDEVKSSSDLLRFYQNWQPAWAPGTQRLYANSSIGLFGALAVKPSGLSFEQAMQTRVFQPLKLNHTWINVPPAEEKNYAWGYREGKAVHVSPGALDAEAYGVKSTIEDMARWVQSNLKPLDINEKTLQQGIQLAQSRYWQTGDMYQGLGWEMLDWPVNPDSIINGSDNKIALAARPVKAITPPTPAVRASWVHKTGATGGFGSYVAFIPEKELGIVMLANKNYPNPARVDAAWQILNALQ
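AmpC (5.3 nM in the dispensed reagent) in 20 mM phosphate pH 7.0 with 0.01% (detergent screen) or 0.0001% Triton X-100 was preincubated with compounds for 15 min at room temperature. Nitrocefin was then added from an 800 uM solution, and hydrolysis was followed at 480 nm.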
TbPYK inhibitor – T. brucei pyruvate kinase inhibition. TbPYK enzyme, Kinase-Glo Plus ATP luminescence, 45 min. Q57TT1. Potency, µM (top dose mostly 76.8 µM), without a hit: top-dose activity, negative = inhibition, usual class: inhibitors. 0.12% of 410,000 active; also: % is scaled to controls: 0 for no effect and ±100 for the full control effect; nearly all actives have a fitted effect of over 50% in size
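Glycolytic pyruvate kinase of T. brucei was incubated with substrate, test compound and 130 uM ADP for 45 minutes at room temperature. Luminescent Kinase-Glo Plus signal was measured after 10 minutes.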
SARS PLpro yeast – blocks SARS-CoV papain-like protease in a yeast assay; S. cerevisiae expressing SARS-CoV PLpro, growth rescue; 0.19% of 330,000 active; AID 485353; Potency, µM (titrated, usually from 32.9 µM), for the others: top-dose activity, positive = growth rescue, hits mostly activators; calls by dose curve; also: 0% is about no effect; nearly all actives have a fitted effect of over 55% in size
RE007 growth inh – less growth of the S. pombe RE007 Vpr strain; AID 651644; Potency, µM (titrated, usually from 92.2 µM), without a hit: at the highest dose activity change, negative = less growth, usual class: inhibitors; S. pombe RE007 Vpr strain, BacTiter-Glo ATP luminescence, 24 h; 0.21% of 360,000 active; active = well fitted falling curve with a large enough effect; inconclusive = small, poorly fitted or top-dose-only effect; inactive = no such curve, though single readings can be large or run the other way; also: % is scaled to controls: 0 for no effect and ±100 for the full control effect; nearly all actives have a fitted effect of over 50% in size
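Fission yeast strain RE007, carrying one chromosomally integrated HIV-1 vpr copy, was seeded at OD 0.01 in PMG+AL medium with 23 nL pinned compound. After 24 h at 30 °C and 99% humidity, viability was read by BacTiter-Glo luminescence.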
AmpC no deterg – blocks E. coli AmpC beta-lactamase in detergent-free assay. AmpC nitrocefin hydrolysis, absorbance 480 nm, 0.0001% Triton. P00811. Potency, µM (doses to about 57.1 µM), for inactives: at the highest dose activity change, negative = inhibition, hits mostly inhibitors. 0.52% of 330,000 active;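 also: plate controls were no compound for no effect and no enzyme for full effect; nearly all actives have a fitted effect of over 20% in size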
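AmpC (5.3 nM in the dispensed reagent) in 20 mM phosphate pH 7.0 with 0.01% (detergent screen) or 0.0001% Triton X-100 was preincubated with compounds for 15 min at room temperature. Nitrocefin was then added from an 800 uM solution, and hydrolysis was followed at 480 nm.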
Sm TGR block – S. mansoni TGR enzyme inhibition. Q962Y6. Potency, µM (highest dose often 114 µM), for the others: at the top dose activity change, negative = inhibition, usual class: inhibitors. purified TGR, DTNB reduction, TNB absorbance 405 nm. 3% of 360,000 active; also: % is scaled to controls: 0 for no effect and ±100 for the full control effect; nearly all actives have a fitted effect of over 60% in size
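TGR 20 nM + NADPH 100 uM (dispensed conc.), cpd preinc 15 min RT; start with NADPH (500 uM addition) then DTNB (15 mM addition). Kinetic TNB absorbance, 405 nm filter. Four-parameter Hill fit across titration.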
An asterisk follows results filed as active; ? = inconclusive; nt = not tested or not shown. In the library only some 3.3% were active in any assay of this set; here they are far more common. Unless noted, calls follow the shape of the dose curve; as a rule, active = well fitted curve in the direction sought with a large enough effect; inconclusive = small, poorly fitted or top-dose-only effect, or another doubt; inactive = no such curve, though single readings can be large; an effect the other way counts as inactive or inconclusive. Potency is read from the fitted curve at half-maximal effect.

SMILES	AmpC detergent	TbPYK inhibitor	SARS PLpro yeast	RE007 growth inh	AmpC no deterg	Sm TGR block
O=C(NCc1ccccc1)C(=O)NCC(c1cccs1)S(=O)(=O)c1cccs1 (stereo not drawn)	-1%	1%	nt	nt	nt	?
CCOC(=O)Cc1csc(NC(=O)/C=C/c2ccc(Br)o2)n1	7%	-1%	-1%	-14%	-17%	10µM*
CCOC(=O)NNc1ccc(N(CC)CC(C)O)nn1 (stereo not drawn)	nt	0%	nt	nt	nt	nt
Cc1ccc(NC(=O)CCC(=O)c2cccs2)cc1	-8%	0%	11%	-17%	-19%	-3%
CC(C)CC1=C/C(=C/c2ccc(-c3ccccc3)o2)C(=O)O1	?	-12%	-14%	-21%	32µM*	13µM*
CCOC(=O)/C(=C\c1cccnc1)C(=O)c1cc(C(C)=O)c(Nc2ccccc2)s1	-5%	?	-51%	29%	156%	20µM*
CCC(C)n1c(=N)c(C(=O)NC2CCCCC2)cc2c(=O)n3ccccc3nc21 (stereo not drawn)	12%	3%	nt	nt	nt	-2%
CCCCNC(=O)c1ccc(CS(=O)(=O)c2ccc(C)cc2)o1	4%	-17%	0%	4%	-19%	45µM*
CC(C)(C)C1=C(C#N)C(c2ccc3c(c2)OCO3)C(C#N)=C(N)O1 (stereo not drawn)	-11%	-9%	-1%	7%	-36%	2µM*
CCc1ccccc1NC(=O)c1ccc2c(c1)N(Cc1cccc(Cl)c1)C(=O)c1ccccc1S2(=O)=O	9%	1%	nt	nt	nt	10%
COc1ccc(OC)c(NC(=O)c2nc(S(=O)(=O)Cc3ccc(F)cc3)ncc2Cl)c1	1%	-7%	nt	nt	nt	3.2µM*
Cc1ccc2nc(N(CCCN(C)C)C(=O)c3ccc4ncsc4c3)sc2c1	-12%	25µM*	-14%	4%	70%	1%
CC(C)CC(NC(=O)CNC(=O)C(Cc1ccc(O)cc1)NC(=O)C(CO)NC(=O)C(Cc1c[nH]c2ccccc12)NC(=O)C(Cc1cnc[nH]1)NC(=O)C1CCC(=O)N1)C(=O)NC(CCCN=C(N)N)C(=O)N1CCCC1C(=O)NCC(N)=O (stereo not drawn)	nt	1%	nt	nt	nt	nt
O=C(O)c1ccc2c(c1)C(=O)/C(=C/c1ccccc1)C2=O	-13%	35µM*	5%	3%	-8%	-10%
COc1nccnc1NS(=O)(=O)c1ccc(NC(=S)NC(=O)c2cccnc2)cc1	3%	0%	0%	3%	-5%	20µM*
COc1ccc(-n2nc3ccc(NC(=O)c4ccc(-c5cc(Cl)ccc5Cl)o4)cc3n2)cc1	0%	0%	nt	nt	nt	-25%
Cc1ccc(-c2noc(CNC(=O)c3ccccc3)n2)cc1	5%	-2%	nt	nt	nt	0%
COC(=O)CSc1nc(N)c(C#N)c(-c2ccco2)c1C#N	1%	-5%	0%	2%	-21%	?
Cc1ccc(CNC(=O)Cn2ccn(-c3ccc(F)c(F)c3)c(=O)c2=O)cc1	24%	-6%	nt	nt	nt	-22%
CCC1CCCCN1S(=O)(=O)c1ccc(N2CCCCS2(=O)=O)cc1 (stereo not drawn)	14%	1%	nt	nt	nt	-6%
O=C(O)c1ccc(NC(=S)NC(=O)c2ccc3ccccc3c2)cc1	0%	1%	0%	-7%	-27%	0%
Cc1ccc(C)c(N2CCN(C(=O)CS(=O)(=O)c3cccc4nsnc34)CC2)c1	-10%	5%	nt	nt	nt	-23%
COc1ccc(Br)cc1C1CC(=O)N2CN(Cc3ccccc3)CSC2=C1C#N (stereo not drawn)	?	?	-1%	6%	-41%	0%
O=c1c2[nH]c3ccc(F)cc3c2ncn1CCN1CCN(Cc2ccccc2)CC1	?	-5%	-2%	3%	0.32µM*	-7%

Bioassay records deposited in PubChem BioAssay by National Center for Advancing Translational Sciences (NCATS).
